Source: PubChem BioAssay (National Center for Advancing Translational Sciences (NCATS))
An excerpt weighted towards active compounds, which were near 18% of everything screened.
DT40 TDP1 no CPT: qHTS for Inhibitors of human tyrosyl-DNA phosphodiesterase 1 (TDP1): qHTS in cells in absence of CPT; Potency, µM (titrated, usually from 46.2 µM), without a hit: top-dose activity change, negative = growth inhibition, actives largely listed as inhibitors; DT40 Tdp1-/- hTDP1 cells, no CPT, ATP luminescence, 48 h; 420,000 tested, 15% active; AID 686978, 2013; note: nearly all actives have a fitted effect of over 55% in size
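A cellular qHTS used chicken DT40 cells lacking endogenous Tdp1 but carrying stably transfected human TDP1. Compounds were applied without camptothecin, and cell growth kinetics were judged by ATP-dependent luminescence after ≥48 hr.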
GCN5L2 inh: qHTS Assay for Inhibitors of GCN5L2; 390,000 tested, 0.21% active; Histone acetyltransferase KAT2A (Homo sapiens), Q92830; GCN5L2 HAT assay, ThioGlo1 CoA-SH fluorescence; Potency, µM (doses to about 58.9 µM), without a hit: at the top dose activity change, negative = inhibition, most hits filed as inhibitors; AID 504327, 2011
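Titration-based screen in which CoA formation is detected via maleimide probe ThioGlo1 (50uM) turning fluorescent on thiol reaction; substrates H3(1-25) 75uM and acetyl-CoA 70uM, GCN5L2 20nM, 20 min incubation at room temperature.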
DT40 TDP1 CPT: qHTS for Inhibitors of human tyrosyl-DNA phosphodiesterase 1 (TDP1): qHTS in cells in presence of CPT | AID 686979, 2013 | 420,000 tested, 12% active | Potency, µM (titrated, usually from 46.2 µM), inactives show top-dose activity change, negative = growth inhibition, usual class: inhibitors | chicken DT40 Tdp1-/-;hTDP1 cells + 20 nM CPT, ATP luminescence, 48 h; note: nearly all actives have a fitted effect of over 55% in size
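Chicken DT40 Tdp1-/- cells stably complemented with human TDP1 were seeded at 400 cells/well in medium containing 20 nM camptothecin, exposed to pin-transferred compounds, and grown at 37 °C for at least 48 hr. Viability was read as ATP luminescence.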
PLK1 PBD block: qHTS for Inhibitors of PLK1-PDB (polo-like kinase 1 - polo-box domain): Primary Screen. Serine/threonine-protein kinase PLK1 (Homo sapiens), P53350. Plk1 PBD binding of FITC phosphopeptide, fluorescence polarization. Potency, µM, without a hit: max response, negative = inhibition, hits mostly inhibitors. 360,000 tested, 2.8% active. AID 720504, 2013; note: series mostly up to about 57 µM; nearly all actives have a fitted effect of over 65% in size
Target sequence (P53350 whole entry, looked up, the tested form may be a part): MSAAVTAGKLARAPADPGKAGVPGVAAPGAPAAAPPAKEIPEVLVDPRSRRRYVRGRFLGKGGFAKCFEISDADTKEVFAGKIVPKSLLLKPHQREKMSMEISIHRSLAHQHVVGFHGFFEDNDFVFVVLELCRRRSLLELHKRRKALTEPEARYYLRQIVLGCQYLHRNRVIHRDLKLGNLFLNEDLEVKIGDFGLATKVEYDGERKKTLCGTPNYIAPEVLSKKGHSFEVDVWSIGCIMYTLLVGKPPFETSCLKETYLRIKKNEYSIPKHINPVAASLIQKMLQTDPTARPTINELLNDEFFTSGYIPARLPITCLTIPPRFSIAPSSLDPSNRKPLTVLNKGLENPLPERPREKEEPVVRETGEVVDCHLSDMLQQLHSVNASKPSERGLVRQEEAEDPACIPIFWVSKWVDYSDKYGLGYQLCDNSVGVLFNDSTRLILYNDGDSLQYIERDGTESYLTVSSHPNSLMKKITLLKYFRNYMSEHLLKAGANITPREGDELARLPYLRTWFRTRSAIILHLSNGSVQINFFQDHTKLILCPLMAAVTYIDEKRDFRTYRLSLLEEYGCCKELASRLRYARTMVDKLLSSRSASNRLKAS
TDP1 inh: qHTS Assay for Inhibitors of Tyrosyl-DNA Phosphodiesterase (TDP1); Tyrosyl-DNA phosphodiesterase 1 (Homo sapiens), Q9NUW8; recombinant TDP1, AlphaScreen DNA substrate cleavage; Potency, µM (doses to about 130 µM), without a hit: at the top dose activity change, negative = inhibition, hits mostly inhibitors; 350,000 tested, 0.28% active; note: nearly all actives have a fitted effect of over 40% in size
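Recombinant E. coli-expressed Tdp1 (1 nM) preincubated with compound 15 min at RT, then 5'-biotin/3'-phosphotyrosine-FITC DNA substrate (15 nM) added for 5 min. AlphaScreen beads (10 ug/ml) added, 10 min RT; tyrosine-FITC cleavage read as signal loss.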
VDR inhibitor: Inhibitors of the vitamin D receptor (VDR): qHTS. VDR-SRC2-3 peptide fluorescence polarization, 2 h. 400,000 tested, 0.93% active. Vitamin D3 receptor (Homo sapiens), P11473. AID 504847, 2011. Potency, µM, for the others: max response, negative = inhibition, most hits filed as inhibitors
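Fluorescence polarization assay measuring small-molecule disruption of VDR binding to the coregulator peptide SRC2-3. Compounds were pin-transferred (23 nl) into the reagent mix and incubated 2 h at room temperature before reading.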
The depositor's hits bear a star; ? = inconclusive; nt = no result given; [ ] = another dose, or the depositor's remark. Calls come from the whole dose curve; as a rule, active = well fitted curve in the direction sought with a large enough effect; inconclusive = small, poorly fitted or top-dose-only effect, or another doubt; inactive = no such curve, though single readings can be large; an effect the other way counts as inactive or inconclusive. % is set by controls: 0 for no effect and ±100 for the full control effect; potency is the fitted concentration of half-maximal effect.

SMILES | DT40 TDP1 no CPT | GCN5L2 inh | DT40 TDP1 CPT | PLK1 PBD block | TDP1 inh | VDR inhibitor
CC(=O)N1CCC2(CCCN(c3ccccn3)C2)CC1 | -15% | -18% | ? | nt | nt | -11%
Cc1cc(NC(=O)CCc2ccc(S(=O)(=O)N3CCOCC3)cc2)n(-c2ccccc2)n1 | 8.2µM* | -5% | 12µM* | -3% | 2% | 12%
O=C(CC1CCCC1)Nc1ccc(Cl)c(S(=O)(=O)N2CCOCC2)c1 | 16µM* | -8% | ? | -7% | 0% | -4%
COc1ccc(S(=O)(=O)Nc2cccc3c2O[C@H](CN(C)C(=O)Nc2ccc(C(F)(F)F)cc2)[C@@H](C)CN([C@H](C)CO)C3=O)cc1 | -28% | -9% | ? | 2% | 1% | -13%
Oc1ccc(Br)cc1C1C=C(c2ccc3c(c2)OCO3)NC(c2c(F)cccc2Cl)N1 (stereo unspecified) | nt | nt | nt | nt | 4% | ?
CCCN(CCC)CC(O)Cn1cc(/C=C/C(=O)c2cccs2)c2ccccc21 (stereo unspecified) | ? | 20% | 18µM* | 20% | -1% | 9%
COc1ccccc1NC(=O)CSc1nnc(NC(=O)Nc2ccc(C)cc2)s1 | ? | -5% | ? | nt | 3% | 4%
Cc1ccc(C(=O)N(c2ccc(C)cc2)S(=O)(=O)c2ccc(Cl)cc2)cc1 | 23µM* | 3% | ? | nt | -8%[12.3 µM] | 0%
COc1ccc(CCNC(=O)CCCCn2c(=O)c3ccccc3n(Cc3ccc(F)cc3Cl)c2=O)cc1OC | 6.5µM* | 1% | 21µM* | nt | 4% | 9%
CN1C(=O)CCC(CCC(=O)O)(c2ccccc2O)C1=O (stereo unspecified) | -1% | -11% | 7% | 2% | nt | -6%
Cn1c(-c2ccc(Br)o2)nc2cc(Br)ccc21 | ? | -5% | ? | ? | 0% | -20%
Cc1ccc(S(=O)(=O)N(C)CC(=O)Nc2nc3ccccc3s2)cc1 | 21µM* | -19% | 16µM* | -9% | 3% | 11%
c1ccc(CCCNc2ncnc3nc[nH]c23)cc1 | 21µM* | 0% | ? | 2% | 3% | -5%
COc1ccc(N2CCN(C(=O)CCn3c(=O)[nH]c4cc(OC)c(OC)cc4c3=O)CC2)cc1 | -10% | 0% | -1% | nt | 0% | -18%
O=C(COCCOCC(=O)N(c1ccccn1)C1CCCCC1)N(c1ccccn1)C1CCCCC1 | -1% | -2% | 13% | 1% | 7% | -6%
O=C(CCN1C(=O)S/C(=C/c2ccc(Cl)cc2)C1=O)N1CCOCC1 | 16µM* | -4% | 12µM* | -8% | 0% | -4%
COCCn1c(SCc2cccc(F)c2)nc2cc(C(=O)OC)ccc2c1=O | ? | 3% | 21µM* | -11% | nt | -8%
Cc1nc(C(=O)Nc2ccccc2Cl)cc2c1[nH]c1ccccc12 | 6.5µM* | 1% | ? | -7% | 4% | -9%
O=C1NN(c2ccc(F)cc2)C(=O)/C1=C/c1cccs1 | -7% | -11% | 17% | -28% | -3% | ?
COC(=O)C=C1CCC2C3CCC4=CC(=O)C(Br)CC4(C)C3C(=O)CC12C (stereo unspecified) | 16µM* | nt | ? | 0% | nt | 2%
CCCC(C)NC(=O)COc1ccc(Sc2ccc(OCC(=O)NC(C)CCC)cc2)cc1 (stereo unspecified) | 12µM* | 0% | 8.2µM* | -8% | 3% | -15%
COc1ccc(NC(=O)C2(C)CCN2CCOc2ccccc2)cc1OC (stereo unspecified) | ? | nt | ? | -9% | nt | nt
CC(C)CCNC(=O)C(=O)Nc1ccc2c(c1)N(S(=O)(=O)c1cccs1)CCC2 | 3.7µM* | 1% | 5.2µM* | -10% | nt | -1%
CC1CCN(Cc2nnnn2CCCC(=O)NCCc2cnn(C)c2)CC1 | -2% | 0% | 14% | -7% | 5% | -14%
COc1cc(/C=C2\SC(=Nc3ccccc3OC)NC2=O)ccc1O | ? | -3% | ? | 21% | 6% | 1%
SMILES | DT40 TDP1 no CPT | GCN5L2 inh | DT40 TDP1 CPT | PLK1 PBD block | TDP1 inh | VDR inhibitor
COc1cccc(C(=O)NCC(c2cccnc2)N2CCN(c3ccccc3OC)CC2)c1 (stereo unspecified) | 23µM* | 1% | 21µM* | -3% | nt | -21%
CC(C)C1NC2(C(=O)c3ccccc3C2=O)C2C(=O)N(c3ccc(F)cc3)C(=O)C12 (stereo unspecified) | 26µM* | -2% | 26µM* | ? | 8% | -6%
C=CCC[C@H](Cc1ccc(F)cc1)C(=O)OC[C@H](Cc1c[nH]c2ccccc12)NC(=O)[C@H](CC=C)CC(=O)NCCO | 18µM* | -9% | ? | 5% | 5% | -17%
CC(NCCC1(Cc2ccccc2Cl)CCOC(C)(C)C1)c1cccs1 (stereo unspecified) | 21µM* | 0% | 23µM* | -9% | 8% | 15%
COC(=O)c1c(NC(=O)c2nc3ccccc3s2)sc2c1CC(C)(C)NC2(C)C | 21µM* | -8% | 23µM* | -12% | nt | -7%
N/C(=N\c1nc2c(c(=O)[nH]1)CCC2)Nc1cccc(Cl)c1 | 26µM* | 1% | 21µM* | -19% | -3% | -10%
O=C(Oc1ccccc1)c1cc(O)c(O)c(O)c1 | 23µM* | nt | 21µM* | -4% | nt | nt
COc1cc(/C=C2\SC(=Nc3cccnc3)NC2=O)cc(OC)c1OC | ? | ? | ? | 5% | -8% | -8%
COC(=O)CCc1nc2ccccc2nc1OC | -15% | -4% | 10% | 1% | 4% | -17%
COc1cc(OC)cc(C(=O)Nc2ccc(N3CCN(C(=O)c4cccs4)CC3)cc2)c1 | 5.2µM* | -12% | 5.8µM* | 9% | 5% | -1%
S=c1[nH]nc(-c2ccc(Cl)cc2)n1-c1ccc(Cl)cc1 | -12% | -1% | -9% | ? | 5% | -13%
Cc1cc2c(cc1S(=O)(=O)CCC(=O)N1CCCC(C)C1)OCC(=O)N2 (stereo unspecified) | nt | -10% | nt | nt | 5% | -8%
COc1cc(/C=N/NC(=O)c2ccc(COc3cc(C)ccc3C(C)C)cc2)cc(OC)c1O | 13µM* | 1% | 16µM* | -4% | -5% | 1%
